Sampled rows, rich in hits. Any-hit rate of the full collection: about 2.4%.
D2 antagonist: antagonizes the human D2 dopamine receptor. AID 485344. 340,000 compounds, 2% hits. inhibition, % at 10 µM. HEK293 TREx D2 cells, calcium flux, dopamine EC80; in the data active = inhibition above about 30%; inactive = below that, where a call was filed
Target sequence (P14416 whole entry, looked up): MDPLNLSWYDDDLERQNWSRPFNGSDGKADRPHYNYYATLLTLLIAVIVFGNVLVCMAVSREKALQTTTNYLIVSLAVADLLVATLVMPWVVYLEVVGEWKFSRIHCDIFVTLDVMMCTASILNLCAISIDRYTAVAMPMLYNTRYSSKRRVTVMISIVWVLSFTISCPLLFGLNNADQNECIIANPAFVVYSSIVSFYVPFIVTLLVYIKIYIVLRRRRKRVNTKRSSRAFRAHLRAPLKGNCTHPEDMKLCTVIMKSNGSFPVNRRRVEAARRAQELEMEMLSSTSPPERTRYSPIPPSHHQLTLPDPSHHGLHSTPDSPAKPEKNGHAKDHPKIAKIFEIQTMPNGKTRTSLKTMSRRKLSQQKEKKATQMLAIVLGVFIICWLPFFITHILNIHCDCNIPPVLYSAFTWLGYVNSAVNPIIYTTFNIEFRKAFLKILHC
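Read-out: kinetic calcium fluorescence (1 cycle/s) in inducible HEK293 T-REx D2 cells after an EC80 dopamine addition that followed 180 s compound preincubation. Loss of the dopamine response indicates antagonism.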
D2 ag-1: agonists of human D2 dopamine receptor | activation, % at 2 µM | AID 485358 | HEK293 T-REx D2 cells, calcium flux agonist mode | P14416 | 340,000 compounds, 0.53% hits;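 active = activation over 3 SD above normal in the single-dose calcium agonist read, cut at about 30% in these data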
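Agonism is scored from calcium flux in a force-coupled, inducible HEK293 cell line expressing D2, read kinetically for 180 s after compound addition against dopamine controls.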
D2 PAM-1: D2 dopamine receptor (human) potentiation | potentiation, % at 10 µM | P14416 | HEK293 T-REx D2, calcium flux, EC20 dopamine potentiation | 340,000 compounds, 0.34% hits | AID 485347;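 active = potentiation over 3 SD above the plate norm, cut at about 30% in these data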
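Calcium flux readout, no-wash dye, 1 read/s. Inducible HEK293 Trex D2 line, overnight 30 C. Compound alone 180 s (agonist flags), then EC20 dopamine, another 180 s to score potentiation.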
D2 ag-2: human D2 receptor agonism in beta-arrestin assay; P14416; DiscoveRx PathHunter D2 beta-arrestin, luminescence, 90 min; 100% = 57 uM dopamine signal; activation, % (no concentration beside the values); 360,000 compounds, 0.084% hits; in the data active = activation above about 40%; inconclusive = between about 15% and that limit
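Agonist mode: compounds alone added to overnight-plated D2 PathHunter cells for 90 min at 37 C, with 57 uM final dopamine (EC100) defining full response. Beta-arrestin recruitment detected by chemiluminescent reagent, read after 1 h at ambient temperature.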
D2 PAM-2: potentiates the human D2 dopamine receptor allosterically; 360,000 compounds, 0.23% hits; DiscoveRx D2 beta-arrestin cells, luminescence, 90 min; 100% = 57 uM dopamine signal; potentiation, % (concentration not given with the values); AID 624464; in the data active = potentiation above about 50%; inconclusive = mostly about 30% to 49%
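D2 cells co-treated with compound plus 50 nM dopamine (EC20) for 90 min at 37 deg C to detect potentiation. Beta-arrestin recruitment was read as enzyme-fragment luminescence after 1 h at ambient temperature. Full response was set by 57 uM dopamine.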
Numbers stand for hits; i = inactive; ? = inconclusive; nt = not tested or not shown; ! = a repeat was not active.

SMILES	D2 antagonist	D2 ag-1	D2 PAM-1	D2 ag-2	D2 PAM-2
CCN(CC)C(CNS(=O)(=O)c1ccc(Cl)cc1)c1ccccc1 (stereo not given)	39	i	i	i	i
Cc1ccc2cc(CN(CC3CCCO3)C(=S)NCc3ccco3)c(=O)[nH]c2c1C (stereo not given)	33.2	i	i	i	i
COC(=O)c1ccc(NC(=O)CC2C(=O)N(c3cccc(OC)c3)C(=O)N2Cc2cccc(OC)c2)cc1 (stereo not given)	nt	i	i	nt	nt
Cc1cccc(C)c1NC(=O)CN1C(=O)S/C(=C\c2cccn2-c2cccc(C(=O)O)c2)C1=O	i	i	i	i	i
C[C@H](NC(=O)N1CCn2c1nc1ccccc12)C(=O)NC1CC1	67	i	i	i	i
Cc1ccc(NC(=O)C2CCC(N3C(=O)C4CCCCC4C3=O)CC2)cc1 (stereo not given)	43	i	i	i	i
COC(=O)Nc1ccc(S(=O)(=O)N2CCCC(C(=O)Nc3cccnc3)C2)cc1 (stereo not given)	43	i	i	i	i
C/C(=N/NC(=O)c1ccncc1)c1c[nH]c2ccccc12	48	i	i	i	i
Cn1c(N)c(C(=O)CSc2nnc(-c3ccccc3F)n2C2CC2)c(=O)n(C)c1=O	i	i	i	i	i
CCOC(=O)c1cc(NC(=O)c2ccc(C)cc2)c(=O)n2c1oc1ccc(Cl)cc12	nt	i	i	nt	nt
COc1ccc(NC(=O)CCn2nc(-c3ccccc3OC)c3c(C)cc(C)nc32)cc1	nt	i	i	nt	nt
Cc1cc(NC(=O)NCc2ccc3c(c2)CCN3C(=O)c2ccccc2)ccc1Br	nt	i	i	nt	nt
CN(C)S(=O)(=O)c1cccc(NC(=S)N2CCc3ccccc32)c1	i	i	i	i	i
N#CC(C#N)=C1C=C2C=C(N3CCCCCC3)CCC2CC1 (stereo not given)	82.9	153.9	i	?	i
O=C(NCCNc1ccc([N+](=O)[O-])cc1)c1ccccc1Br	i	i	34.1	i	i
Oc1ccccc1C1Nc2cccc3cccc(c23)N1	i	i	i	i	61
Cc1cc(N2CCN(c3ccccc3)CC2)n2ncnc2n1	i	i	i	i	i
COc1ccc(-c2nc3sc(CCNC(=O)C(=O)Nc4ccc(C)c(F)c4)c(C)n3n2)cc1	nt	i	i	nt	nt
CCCCCCc1c(C)c2c(cc(C)c3c(C)coc32)oc1=O	nt	i	i	nt	nt
CCCC(C(=O)NC1CCCC1)N(CC1CCCO1)C(=O)CNS(=O)(=O)c1ccc(F)cc1 (stereo not given)	32	i	i	i	i
COc1cc(NC(=O)CSc2nc3nc(C)c(Cc4ccccc4)c(C)n3n2)cc(OC)c1OC	nt	i	i	nt	nt
Cc1ccccc1-c1nc(CS(=O)(=O)CC(=O)NCc2cccc(Cl)c2)c(C)o1	nt	i	i	nt	nt
COc1cc(OC)cc(-c2nnc(SCC(=O)N(C(C)C)C(C)C)o2)c1	i	i	i	i	i
Nc1nc(NCCc2ccccc2)nc(NCCO)c1[N+](=O)[O-]	i	i	34.0	i	i
COc1cccc(C(=O)NC2CC3CCC(C2)N3Cc2ccccc2)c1 (stereo not given)	96	i	i	i	i
SMILES	D2 antagonist	D2 ag-1	D2 PAM-1	D2 ag-2	D2 PAM-2
CCOc1ccc(NC(=O)C23CC4CC(C2)CC(c2ccccc2)(C4)C3)cc1	31.3	i	i	i	i
CCc1cccc(-n2c(=O)c3cccnc3n2CC(=O)Nc2ccc(F)c(C)c2)c1	nt	i	i	nt	nt
O=C(Nc1cccnc1)c1cccc(S(=O)(=O)N2CCCCC2)c1	53	i	i	i	i
Cc1ccc(-n2nnc3c(SCC(=O)NCC4CCCO4)ncnc32)cc1 (stereo not given)	46	i	nt	i	i
OCCC1CN(C2CSCCSC2)CCN1Cc1ccccc1 (stereo not given)	i	i	i	i	i
O=C(O)CCCC(=O)Nc1cccc([N+](=O)[O-])c1	i	i	38	i	i
CC1CCN(S(=O)(=O)c2ccc(S(=O)(=O)NCc3ccccc3)cc2)CC1	31	i	i	i	i
COc1cccc(C(=O)NNC(=O)c2ccccc2)c1	i	i	i	i	i
CC(=O)NC(=S)Nc1ccccc1C(=O)Nc1ccccc1	47	i	i	i	i
O=C(c1ccc(Br)o1)N1CCC(Cc2ccccc2)CC1	49	i	i	i	i
CC(C)(C)C1CCC(OCC(O)CN2CCCC2)CC1 (stereo not given)	i	i	i	i	i
CC(C)OCCCNC(=O)c1cc2c(-c3ccc(Cl)cc3)nn(C)c2s1	nt	i	i	nt	nt
O=C(Nc1ccccc1-c1ccccc1)NC1CC2CCCC(C1)N2Cc1ccc(F)cc1 (stereo not given)	52	i	i	i	i
O=C(CN1CCCCC1)Nc1ccc(S(=O)(=O)N2CCCCCC2)cc1	i	i	i	i	i
COc1ccc(OCC(=O)N/N=C(/C)Cc2ccccc2)cc1	32	i	i	i	i
COc1cc(NC(=O)Cn2c(C)cc(C)c(C#N)c2=O)cc(OC)c1	nt	i	i	nt	nt
COC(=O)c1c(NC(=O)CN2CCN(c3ccccc3)CC2)c2c(C)cccc2n1C	i	i	i	i	i
CN(C)S(=O)(=O)c1ccc(Cl)c(NC(=O)CN2CCCCCC2)c1	34.0	i	i	i	i
COc1cccc(-c2cc(C(=O)N3CCOCC3)no2)c1	i	i	i	i	i
O=C(Nc1ccccc1-c1ccccc1)NC1CC2CCCC(C1)N2CCc1ccccc1 (stereo not given)	i	i	i	i	i
CCOC(=O)C1CCN(S(=O)(=O)c2cnc[nH]2)CC1	35	i	i	i	i
c1ccc(-c2nccc(-c3ccc(-n4cnc5ccccc54)cc3)n2)cc1	i	i	i	i	i
Cn1nnc2c(N3CCCCC3)ncnc21	nt	i	i	nt	nt
CCOc1cccc(N2C(=O)CC(NNC(=O)c3ccc(Br)o3)C2=O)c1 (stereo not given)	38.1	i	i	i	i
CCOC(=O)c1ccc(N2C(=O)c3n[nH]c(-c4ccco4)c3C2c2cccc(O)c2)cc1 (stereo not given)	nt	i	i	nt	nt
SMILES	D2 antagonist	D2 ag-1	D2 PAM-1	D2 ag-2	D2 PAM-2
O=C(Nc1ccc(OC(F)(F)F)cc1)c1ccc2nc[nH]c2c1	61.7	i	i	i	i
COc1cc2c(cc1OC)C(COc1ccccc1OC)N(C(=O)COc1ccc(Cl)cc1)CC2 (stereo not given)	nt	nt	i	nt	nt
COc1ccc2[nH]c3c(c2c1)CCN1C(=O)N([C@@H](C)C(=O)NC2CC2)C(=O)[C@]31C	i	30	i	i	i
CCOC(=O)C1CCCN(S(=O)(=O)c2cc3c4c(c2)CCN4C(=O)CC3)C1 (stereo not given)	i	i	i	?	i
Cc1ccc(Cl)c(OCCCN(C)Cc2ccccc2)c1	63	i	i	i	i
Cc1nc(-c2ccccc2)sc1-c1ccc(SCC(=O)Nc2ccccc2)nn1	nt	i	i	nt	nt
COc1cc(/C=C(/C#N)c2nc3ccccc3[nH]2)ccc1OCC(=O)Nc1ccccc1C(C)C	32.0	i	i	i	i
CCC(C(=O)NC1CCC(C)CC1)n1nc(C)c2sc3ccccc3c2c1=O (stereo not given)	nt	i	i	nt	nt

High-throughput results from PubChem.
